# Rows were chosen to be rich in hits. Some 21% of all compounds tested hit in one or more screens of this group.
# HCV inhibitor: qHTS Assay for Inhibitors of Hepatitis C Virus (HCV). Potency, µM (series often up to 41.8 µM), for inactives: at the highest dose activity change, negative = inhibition, most hits filed as inhibitors. Huh7.5.1 HCVcc-Cre infection, luciferase reporter, 44 h. 340,000 compounds, 3.4% hits; also: potency is read from the fitted curve at half-maximal effect; % is scaled to controls: 0 for no effect and ±100 for the full control effect
#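 Infectious HCVcc-Cre (~0.5 moi) was added to cells just after compound, with cells seeded 4 h earlier at 1,000 per well. Luciferase activity after 44 h culture reported infection; substrate was incubated 15 min at room temperature before reading.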
# Pf growth 96h: Primary qHTS for delayed death inhibitors of the malarial parasite plastid, 96 hour incubation. 320,000 compounds, 6.9% hits. P. falciparum luciferase reporter growth, 96 h. Potency, µM (highest dose often 28.7 µM), without a hit: at the top dose activity change, negative = inhibition, hits mostly inhibitors; also: potency is read from the fitted curve at half-maximal effect; % is scaled to controls: 0 for no effect and ±100 for the full control effect
#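 Cell-based qHTS: luciferase-tagged P. falciparum in erythrocytes (2% hematocrit, 0.05% parasitemia final) incubated with compounds for 96 hours, 37 C, 5% CO2; luciferase detection reagent then added and luminescence measured.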
# Cycloheximide cs: Cycloheximide Counterscreen for Small Molecule Inhibitors of Shiga Toxin; 300,000 compounds, 12% hits; AID 2314, 2010; max response, %; cell reporter, cycloheximide protein synthesis inhibition counterscreen; in the data active = max response mostly above about 13%, no sharp cut-off; inactive = mostly below about 14%; also: read at 38.3 µM for the half of the compounds with a filed dose; 0% is about no effect
# AMA1-RON2 inh: qHTS for Inhibitors of AMA1-RON; Towards Development of Antimalarial Drug Lead: Primary Screen; AlphaScreen AMA1-biotinylated RON2 peptide binding; Potency, µM (series often up to 58.2 µM), for inactives: at the highest dose activity change, negative = inhibition, hits mostly inhibitors; 360,000 compounds, 0.2% hits; AID 720542, 2013;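 also: potency is read from the fitted curve at half-maximal effect; 0% = vehicle wells and -100% = peptide control; nearly all actives have a fitted effect of over 45% in size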
#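 AMA1 (3D7) with his tag at 25 nM final met compounds first, then biotinylated RON2 peptide at 25 nM; detection used donor plus acceptor beads, 10 µg/mL apiece, read by AlphaScreen after 30 min at room temperature.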
# Pf growth 48h: Primary qHTS for delayed death inhibitors of the malarial parasite plastid, 48 hour incubation. AID 504832, 2011. Potency, µM (doses to about 28.7 µM), without a hit: top-dose activity change, negative = inhibition, actives largely listed as inhibitors. P. falciparum luciferase growth in erythrocytes, 48 h. 310,000 compounds, 5.9% hits; also: potency is read from the fitted curve at half-maximal effect; % is scaled to controls: 0 for no effect and ±100 for the full control effect
#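 Read-out is firefly luciferase luminescence from an integrated reporter in P. falciparum, so falling signal marks reduced parasite growth. Infected erythrocytes were at 2% hematocrit and 0.1% parasitemia (final) in Albumax-supplemented RPMI 1640.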
# Shiga inhibitor: A qHTS for Small Molecule Inhibitors of Shiga Toxin. 290,000 compounds, 9.2% hits. inhibition, % at 38.7 µM. Vero cells, Shiga toxin protein synthesis inhibition reporter. AID 2315, 2010; in the data active = inhibition mostly above about 28%, no sharp cut-off; inactive = mostly below about 43%; also: 0% is about no effect
# Starred values were filed as active, the others as inactive; u = inconclusive; x = no result given; [ ] = dose if it differs, or a comment. Unless noted, calls follow the shape of the dose curve; as a rule, active = well fitted curve in the direction sought with a large enough effect; inconclusive = small, poorly fitted or top-dose-only effect, or another doubt; inactive = no such curve, though single readings can be large; an effect the other way counts as inactive or inconclusive.
SMILES,HCV inhibitor,Pf growth 96h,Cycloheximide cs,AMA1-RON2 inh,Pf growth 48h,Shiga inhibitor
O=C(NCc1ccco1)c1cc(-c2ccncc2)nc2ccccc12,-9.8%,u,-5.6,-9.0%,2.08µM*,-15.6
CC(C)NC(=O)c1ccc(COc2cccc3ccccc23)o1,x,x,x,-6.8%,x,x
COc1ccc(-c2c(C)oc3cc(O)cc(O)c3c2=O)cc1OC,1.8%,u,-1.4,-2.5%,1.8%,38.5
CC(C)c1ccc(-c2csc3nc[nH]c(=O)c23)cc1,-21.2%,53.8%,24.3*,-9.6%,48.0%,x
Cc1ccc(N2CC(C(=O)Nc3ccc(C)c(S(=O)(=O)N(C)C)c3)CC2=O)cc1 (stereo not drawn),u,u,-1.2,10.3%,u,19.3
CCOc1ccc(-c2csc3nc[nH]c(=O)c23)cc1,-4.6%,u,29.6*,-9.5%,0.0%,109.6*
O=C(CC1SC(=O)N(c2ccccc2)C1=O)Nc1ccc(Cl)cc1 (stereo not drawn),18.5%,36.9%,14.2*,66.6%,19.7%,45.7
COc1ccc(NC(=O)N2CCCC2C(=O)Nc2ccccc2)cc1 (stereo not drawn),-4.4%,2.8%,-1.2,2.9%,-8.0%,-8.2
CCOC(=O)c1c(-c2ccc(-c3ccccc3)cc2)csc1NC(=O)CCN1CCOCC1,u,4.65µM*,-3.7,-6.8%[11.6 µM],u,-9.8
O=C(NC(=S)NCc1cccnc1)c1cc(Br)ccc1Cl,u,u,-0.5,105.5%,u,17.1
Cn1nc(C(C)(C)C)cc1C(=O)N1CCCCC1c1cc(C(=O)NCc2cccnc2)no1 (stereo not drawn),x,x,x,7.1%,x,x
O=C(CCn1nnc(-c2cccs2)n1)NCc1ccccc1Cl,12.5%,x,-3.6,37.3%,-1.9%,-10.3
Cc1nn(-c2cc(N3CCNCC3)ccc2[N+](=O)[O-])c(=O)c2ccccc12,-0.8%,58.4%,3.7,-20.4%,8.6%,-5.2
O=C(CCC1CCCN(C(=O)CCCc2ccccc2)C1)N1CCN(c2ccccn2)CC1 (stereo not drawn),u,u,21.6*,-2.8%,u,50.6
C/C(=N/OC(=O)CC(C)C)c1cc(-c2ccc(Cl)cc2)no1,1.2%,217.7%,15.2,5.6%,134.4%,124.3*
COc1ccccc1C(=O)NC(=O)CSc1ccc(C)c(C)c1,11.2%,x,x,6.9%,x,x
O=C(Nc1ccc(F)cc1F)N1CCN(c2ncccn2)CC1,-0.6%,9.5%,3.1,15.6%,5.4%,6.1
Cn1c(N)c(C(=O)COC(=O)c2ccccc2C(=O)c2ccccc2)c(=O)n(C)c1=O,8.6%,-113.1%,x,9.6%,13.1µM*,x
N#Cc1ccccc1COC(=O)c1ccc2c(c1)OCCO2,12.7%,59.0%,x,3.3%,82.2%,x
Cc1sc2c(c1C)C(c1cccs1)=NCC(=O)N2CC(=O)NCc1cccs1,u,x,-3.4,13.5%,u,-14.4
COc1cc(Cl)c(C)cc1NC(=O)CNC(C)c1ccccc1OC (stereo not drawn),u,9.28µM*,0.4,-22.1%,-12.2%,-10.1
N#Cc1nc(-c2cccc3ccccc23)oc1NCC#CCOC(=O)c1cccs1,x,11.0%,x,x,1.2%,x
CC(=O)Oc1ccc(N(C(C)=O)S(=O)(=O)c2cccs2)c2ccccc12,x,x,-3.6,-24.0%,4.15µM*,-8.9
Cc1cc(OC(=O)N(C)C)nc(-c2ccc(C)c(Cl)c2)n1,-21.7%,u,14.9,-1.6%,u,38.7*
CSc1ncccc1C(=O)OCC(=O)N1CCc2ccccc21,-2.7%,x,x,3.5%,x,x
Cc1oc(-c2ccc(Cl)cc2)nc1CN1CCCC(C(=O)NC2CC2)C1 (stereo not drawn),u,u,5.0,-3.4%,0.0%,-3.9
O=C(Nc1ccc(Cl)cc1)Nc1nc(-c2ccccc2)cs1,u,u,6.2,-0.6%,-17.3%,43.2
O=S(=O)(c1ccc(N2CCC(c3ccc(Cl)cc3)=N2)cc1)N(CCO)CCO,13.8%,-60.9%,3.5,23.6%,x,4.0
CCOC(=O)c1sc(NNC(=O)c2ccc(F)cc2)nc1C,u,u,21.9*,87.4%,u,55.9*
CCN(CCNC(=O)c1ccc(C#N)cc1)c1cccc(C)c1,u,u,-1.4,-21.2%,u,-7.6

# Bioassay records deposited in PubChem by National Center for Advancing Translational Sciences (NCATS).
